Bioassay records as filed in PubChem.
Hits are enriched below; roughly 3.7% of the tested compounds scored in any of these assays.
TCR act – Activators of T cell receptors: qHTS campaign | primary human leukocytes, anti-CD3, IL-2 HTRF, 48 h | Potency, µM (top dose mostly 9.22 µM), for the others: at the highest dose activation of IL-2 secretion, usual class: activators | 330,000 tested, under 10 active; further: % of control where 0% means no effect
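Human primary leukocytes + a-CD3 beads + cpd, 48 hr; IL-2 in supernatant by HTRF (ex 320nm / em 665nm). No co-stimulatory signal supplied.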
miR-21 act – qHTS Assay for Modulators of miRNAs and/orActivators of miR-21; Potency, µM (titrated, usually from 38.3 µM), for the others: at the top dose activity change, positive = activation, usual class: activators; HeLa miR-21 FLuc reporter, luciferase, 48 h; 340,000 tested, under 10 active;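 further: % of control where 0% means no effect; miR-21 action dims this reporter so a rising signal means less miR-21 action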
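HeLa cells stably expressing CMV-driven firefly luciferase with a downstream miR-21 binding sequence, endogenously expressing miR-21, were treated with titrations (up to about 40uM final) for 48 hours at 37 degree Celsius. Luciferase luminescence was read after lysis.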
A549 tox – Nrf2 qHTS screen for inhibitors: counterscreen for cytotoxicity | A549 ARE-Fluc cells, CellTiter-Fluor viability, 18-24 h | hit rate 0.16% among 390,000 | AID 504648, 2011 | Potency, µM (top dose mostly 46 µM), inactives show top-dose activity change, negative = cytotoxicity, usual class: inhibitors; further: potency means the concentration at half of the fitted maximal effect; on the % scale 0 is the no-effect control and ±100 the full control effect
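A549 ARE_Fluc cells in 5% FBS OPTI-MEM were exposed to compounds in concentration-response for 18-24 h at 37 deg C. Viability was read by CellTiter-Fluor fluorescence (Ex 405/Em 525) after 30 min, before the luciferase read.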
ClpP mod – qHTS Assay for Activators of ClpP | ATP-dependent Clp protease proteolytic subunit (Bacillus subtilis (strain 168)), P80244 | purified B. subtilis ClpP, FRET peptide cleavage, 20 min | Potency, µM (doses to about 57.5 µM), for inactives: at the highest dose activity change, negative = active | hit rate 1.9% among 340,000; active means well fitted falling curve with a large enough effect; inconclusive means small, poorly fitted or top-dose-only effect; inactive means no such curve, though single readings can be large or run the other way; further: potency means the concentration at half of the fitted maximal effect; the source files actives as falling curves though it sought activators and does not explain the sign; nearly all actives have a fitted effect of over 65% in size
Target sequence (P80244 whole entry, looked up): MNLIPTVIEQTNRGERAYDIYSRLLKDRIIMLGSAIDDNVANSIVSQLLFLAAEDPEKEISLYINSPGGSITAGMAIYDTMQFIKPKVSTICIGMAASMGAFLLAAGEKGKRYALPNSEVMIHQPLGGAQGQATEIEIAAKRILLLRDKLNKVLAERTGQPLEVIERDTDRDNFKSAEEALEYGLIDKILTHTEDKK
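FRET quenching reversal measured ClpP activation: 10 microg/mL B. subtilis ClpP at pH 8 with the FRET-FV decapeptide, read at 430 nm after 320 nm excitation. The 20-min minus 0-min signal was scaled between DMSO/no-enzyme wells and ADEP (5.8 microM final).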
Nrf2 inh – Nrf2 qHTS screen for inhibitors | Potency, µM (doses to about 46 µM), inactives show at the highest dose activity change, negative = inhibition, actives largely listed as inhibitors | hit rate 2.1% among 360,000 | A549 ARE-Fluc reporter, luciferase luminescence, 18-24 h; further: potency means the concentration at half of the fitted maximal effect; on the % scale 0 is the no-effect control and ±100 the full control effect; nearly all actives have a fitted effect of over 60% in size
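A549 ARE_Fluc cells (5000/well, 5% FBS OPTI-MEM) pre-incubated 2 h, then treated with compounds 18-24 h at 37C/5% CO2 in concentration-response. CellTiter-Fluor viability read first; BugLite luciferase luminescence after 15 min at room temperature gives Nrf2 activity.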
Nrf2 ARE act – qHTS of Nrf2 Activators; AREc32 ARE-luciferase reporter (MCF7-derived line), luminescence, 24 h; Potency, µM (titrated, usually from 46.1 µM), for the others: top-dose activation, hits mostly activators; hit rate 0.31% among 410,000; AID 624171, 2012; further: potency means the concentration at half of the fitted maximal effect; % of control where 0% means no effect; nearly all actives have a fitted effect of over 65% in size
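AREc32_Fluc, 1000 cells/well, OPTI-MEM + 5% FBS, o/n 37 deg C 5% CO2; 23 nL cpd by pin tool, 24 hr; Steady-Glo 30 min RT, luminescence.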
Active calls of the source: *; u = inconclusive; x = not tested or not shown; [ ] = remark or other dose. Unless noted, the call rests on the fitted dose curve; in most records, active means well fitted curve in the direction sought with a large enough effect; inconclusive means small, poorly fitted or top-dose-only effect, or another doubt; inactive means no such curve, though single readings can be large; an effect the other way counts as inactive or inconclusive.

SMILES	TCR act	miR-21 act	A549 tox	ClpP mod	Nrf2 inh	Nrf2 ARE act
C=C1C(=O)O[C@H]2C1CC[C@@](C)(O)C13C=CC(C)(C21)C1(C3)C(=O)O[C@@H]2C3C(C)=CCC3[C@](C)(O)C[C@H](OC(C)=O)C21 (some centres not stated)	-1.4%[46.1 µM]	11.2%	-10.1%	0.9%	-28.3%	15.8µM*
COc1ccc(C(=O)Nc2ccccc2-c2nc3ccccc3s2)cc1OC	x	1.2%	u	-20.9%	27.4%	-0.3%
Cc1ccc(NC(=O)CCCN2C(=O)c3cccc4cccc(c34)C2=O)cc1	3.7%[46.1 µM]	-10.2%	u	-3.7%	14.6µM*	-0.5%
Cc1ccc(Cl)cc1N(C)C(=O)c1cc2ccc3cccnc3c2[nH]1	x	u	-3.7%	-2.9%	-14.1%	4.0%
COCCn1c(=NC(=O)c2cc(-c3cccs3)nc3ccccc23)sc2cc(S(N)(=O)=O)ccc21	0.3%[46.1 µM]	16.5%	-5.1%	0.9%	-0.3%	3.3%
CCOC(=O)c1cccc(NC(=O)c2ccc(NC(=O)c3ccco3)cc2)c1	0.4%	-4.8%	-10.9%	-1.8%	20.6µM*	4.6%
Cc1ccc(C)c(NC(=O)Cn2cc(C(=O)c3cccs3)c3ccccc32)c1	x	u	-8.3%	u	u	0.3%
CCc1ccc2occ(CC(=O)Nc3c(C(=O)Nc4ccc(Cl)cc4)oc4ccccc34)c2c1	x	-5.7%	11.0%	15.8µM*	1.1%	7.8%
Cc1ccc2occ(CC(=O)Nc3c(C(=O)Nc4ccc(Cl)cc4)oc4ccccc34)c2c1	x	-21.3%	3.3%	17.8µM*	19.2%	11.3%
COCCCNC(=O)c1nn(-c2ccc(C)cc2)c(=O)n(C)c1=O	x	1.5%	3.7%	3.2%	x	0.4%
O=C(Nc1ncnc2sc3c(c12)CCC3)c1ccco1	-3.0%	-36.9%	-4.3%	-6.7%	-2.0%	0.794µM*
O=C(Oc1ccccc1F)c1nc(SCc2ccc(F)cc2)ncc1Cl	x	6.3%	0.4%	-6.8%	-4.8%	0.5%
c1ccc(N2CCN(c3nc(-c4ccccn4)nc4ccccc34)CC2)cc1	5.6%	u	u	0.8%	16.4µM*	-0.5%
Cc1cccnc1CCNC(=O)CC1C(=O)NCCN1CC1CCCCC1 (configuration not stated)	3.3%	0.4%	1.9%	-22.6%	23.1µM*	1.3%
Cc1ccc(S(=O)(=O)NCC(c2ccc3c(c2)OCO3)N2CCOCC2)cc1 (configuration not stated)	-3.8%	x	0.8%	28.2µM*	2.9%	-0.7%
COc1cc(/C=C2\CCC(C3CCCC3)C2=O)cc(OC)c1OC (configuration not stated)	0.4%	-7.1%	0.2%	x	-2.7%	2.3%
CCN(CC)CCNC(=O)c1cc(-c2cccnc2)nc2ccc(S(=O)(=O)N3CCC(C)CC3)cc12	5.7%	-2.5%	23.1µM*	-1.3%	u	-0.6%
O=C(Nc1cc2c(oc1=O)CCCC2=O)c1cccc(Cl)c1	5.4%	-21.6%	7.4%	-1.9%	16.1%	11.2µM*
O=C(NCc1cccnc1)c1ccc(S(=O)(=O)N2CCCCCC2)cc1	3.7%	4.6%	3.2%	x	-28.2%	0.5%
Oc1ccc(/C=N/n2cnn(Cc3ccccc3Cl)c2=S)c(O)c1	7.1%[46.1 µM]	-16.0%	0.1%	-0.6%	-1.4%	-1.0%
Cn1c(=O)c2c(SCC(=O)N3CCOCC3)nc(CC(C)(C)C)nc2n(C)c1=O	2.4%[46.1 µM]	1.9%	x	x	x	x
Cc1ccc(C(=O)N2CCOCC2)cc1S(=O)(=O)N1CCOCC1	2.3%	-6.1%	-0.4%	-4.5%	20.0%	0.3%
Cc1nc([N+](=O)[O-])c(Br)n1CC(=O)c1ccccc1	4.4%	21.0%	u	-3.1%	x	u
CN(C)S(=O)(=O)c1ccc(NC(=O)CSc2nc3ccccc3n2-c2ccccc2)cc1	1.3%[46.1 µM]	24.9%	0.8%	-1.9%	20.6µM*	3.8%
Cc1ccc(-c2nc3ccccc3o2)cc1NC(=S)NC(=O)c1cc2ccccc2o1	1.5%[46.1 µM]	-58.0%	-11.1%	15.8µM*	-7.7%	2.4%
SMILES	TCR act	miR-21 act	A549 tox	ClpP mod	Nrf2 inh	Nrf2 ARE act
CCN(CC)c1ccc(C(=O)NNC(=O)CCNC(=O)c2ccccc2)cc1	1.5%	x	19.9%	-1.5%	18.3%	4.2%
O=C(COc1ccc(S(=O)(=O)NC2CCCCC2)cc1Cl)NCC1CCCO1 (configuration not stated)	1.3%	11.3%	2.7%	0.5%	-6.2%	4.0%
COc1cc(OC)c(OC)cc1/C=C1/Cc2ccccc2C1=O	1.7%	-4.2%	15.9%	0.3%	2.9%	5.62µM*
CCCCC(=O)Nc1cccc(-c2nc3ncccc3o2)c1	3.1%	-5.3%	0.5%	15.8µM*	u	0.2%
COc1cc2c(cc1OC)-c1nnc(-c3ccco3)n1C1(CCCC1)C2	-3.4%[46.1 µM]	-10.4%	3.5%	31.6µM*	-3.0%	0.1%
COc1cc(-c2nn3c(-c4ccccc4)nnc3s2)cc(OC)c1OC	6.2%	-14.5%	x	-8.3%	4.4%	3.3%
CCc1ccc(/C=C2\SC(=S)N(CCCC(=O)Nc3ccccc3C(=O)O)C2=O)cc1	-1.7%	-2.9%	4.3%	0.9%	2.3%	-0.5%
Cc1cccn2c(=O)c3cc(C#N)c(=N)n(CCN4CCOCC4)c3nc12	-6.6%	-15.6%	-3.9%	15.8µM*	10.6%	-0.2%
O=[N+]([O-])c1cc(CN2CCOCC2)c2cccnc2c1O	-5.0%	5.2%	u	x	23.1µM*	0.6%
COCCn1c(=NC(=O)c2sc3ccccc3c2Cl)sc2cc(S(N)(=O)=O)ccc21	-21.3%[46.1 µM]	-2.0%	0.6%	22.4µM*	-19.0%	4.8%
C=Cc1cccc(NC(=O)c2ccc(NC(=O)c3ccco3)cc2)c1	-5.0%	4.1%	0.2%	-0.6%	10.3µM*	0.6%
CC1CN(c2cc(-c3ccccc3)c3ccccc3n2)CC(C)O1 (configuration not stated)	-18.3%	7.3%	-2.6%	25.1µM*	9.5%	0.4%
NC(=O)c1cc2ccccc2o/c1=N\NC(=O)c1ccc(F)cc1	0.1%	-1.1%	0.1%	-5.5%	u	u
COC(=O)c1[nH]c2cc(OC)ccc2c1NC(=O)CCN1CCN(c2cccc(C)c2C)CC1	0.2%	15.5%	u	25.1µM*	x	20.7%
Cc1cc(-c2ccccc2)cc(-c2ccccc2)[n+]1C	-2.1%	22.0%	-12.5%	x	11.6µM*	0.4%
O=C(/C=C/c1ccc(-c2ccccc2[N+](=O)[O-])o1)c1ccco1	-1.1%	-15.4%	13.0%	x	18.3%	10µM*
COCCCn1c(=N)c(C(N)=S)cc2c(=O)n3cccc(C)c3nc21	4.0%	x	3.3%	x	-4.9%	2.7%
CCOC(=O)C1=C(C)N=c2s/c(=C\c3cccc(OCC(=O)O)c3)c(=O)n2C1c1ccccc1OC (configuration not stated)	7.9%	-6.4%	-18.5%	0.1%	2.2%	-0.2%
